High-throughput results: PubChem, National Center for Advancing Translational Sciences (NCATS)
In the library only some 5.5% were active in any assay of this set; here they are far more common.
VP16 counter – counter-screen for ROR gamma inhibitors: Gal4-VP16 reporter | Drosophila S2 Gal4-VP16 UAS-luciferase, luminescence, 20 h | Potency, µM (top dose mostly 53.6 µM), for inactives: at the top dose activity, negative = inhibition, actives largely listed as inhibitors | 3.5% of 310,000 active;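 also: Gal4-VP16 expression switched on by copper sulfate through the metallothionein promoter; potency is read from the fitted curve at half-maximal effect; % is scaled to controls: 0 for no effect and ±100 for the full control effect; nearly all actives have a fitted effect of over 50% in size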
Six1-Eya2 inh – blocks human Six1 binding to Eya2 | Q15475+O00167 | AlphaScreen GST-Six1/His-Eya2 binding, biochemical; hits give low values | activity change, % (concentration not given with the values) | 0.56% of 360,000 active; in the data active = activity change below about -65%; inconclusive = mostly about -30% to -63%; also: % is scaled to controls: 0 for no effect and ±100 for the full control effect
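AlphaScreen with GST-Six1 and His-Eya2 (5X mix: 250 nM and 500 nM), glutathione donor and nickel acceptor beads; buffer 50 mM Tris pH 8.0, 300 mM NaCl, 1 mM TCEP; 1 h at 37 C in the dark.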
MBNL1-CUG inh – inhibitors of human MBNL1 binding to CUG repeat RNA. Q9NR56. 0.036% of 280,000 active. Potency, µM (highest dose often 57.5 µM), inactives show top-dose activity change, negative = inhibition, actives largely listed as inhibitors. TR-FRET MBNL1-His/biotin-(CUG)12 binding, 665/545 ratio; active = well fitted inhibition curve with a large enough effect in the signal ratio, with a control signal flat, not every such curve was filed as active; inconclusive = small, poorly fitted or top-dose-only effect, or effect the other way, or a change in a side signal; inactive = no such curve, though single readings can be large or run the other way; the % refers to the signal ratio; also: potency is read from the fitted curve at half-maximal effect; % is scaled to controls: 0 for no effect and ±100 for the full control effect
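Compound titration spanned 92 nM–58 uM against the MBNL1-His/biotin-(CUG)12 complex. After 60 min at room temperature with 5 nM streptavidin-XL665 and 0.055 ng/ul terbium anti-His, ratiometric 665/545 nm emission (Ex 340 nm) normalized to controls.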
RORgamma inh – blocks mouse ROR gamma transcriptional activity; P51450; Drosophila S2 Gal4-RORgamma UAS-luciferase reporter, 20 h; Potency, µM (series often up to 53.6 µM), for inactives: at the highest dose activity change, negative = inhibition, actives largely listed as inhibitors; 5.4% of 310,000 active; AID 2551; also: potency is read from the fitted curve at half-maximal effect; % is scaled to controls: 0 for no effect and ±100 for the full control effect; nearly all actives have a fitted effect of over 60% in size
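Schneider cells (Drosophila), stable Gal4 DBD–ROR gamma + UAS-luc; 1 hr cmpd preincubation; Cu2+ induction 700 uM final; 20 hr ambient; luminescence.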
CtBP-E1A inh – blocks the CtBP interaction with E1A | AlphaScreen GST-E1A/His-CtBP binding, 1536-well; hits give low values | activity change, % (concentration not given with the values) | 0.49% of 340,000 active; in the data active = activity change below about -65%; inconclusive = mostly about -30% to -63%; also: % is scaled to controls: 0 for no effect and ±100 for the full control effect
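Protein mix (5X: 125 nM each GST-E1A, His-CtBP) was incubated with pinned compound 2 h at 37 deg C in dark, in 50 mM Tris pH 8.0 buffer with 300 mM NaCl. Glutathione donor and nickel acceptor beads followed; AlphaScreen signal read after 1 h.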
CBFb-RUNX1 inh – CBF-beta/RUNX1 interaction disruption; AlphaScreen CBFb-His/RUNX1-biotin binding, biochemical; AID 1477; 230,000 tested, under 10 active; Potency, µM (highest dose often 59.8 µM), for the others: at the highest dose activity, negative = inhibition, hits mostly inhibitors; also: % of control where 0% means no effect
Target sequence (Q01196 whole entry, looked up): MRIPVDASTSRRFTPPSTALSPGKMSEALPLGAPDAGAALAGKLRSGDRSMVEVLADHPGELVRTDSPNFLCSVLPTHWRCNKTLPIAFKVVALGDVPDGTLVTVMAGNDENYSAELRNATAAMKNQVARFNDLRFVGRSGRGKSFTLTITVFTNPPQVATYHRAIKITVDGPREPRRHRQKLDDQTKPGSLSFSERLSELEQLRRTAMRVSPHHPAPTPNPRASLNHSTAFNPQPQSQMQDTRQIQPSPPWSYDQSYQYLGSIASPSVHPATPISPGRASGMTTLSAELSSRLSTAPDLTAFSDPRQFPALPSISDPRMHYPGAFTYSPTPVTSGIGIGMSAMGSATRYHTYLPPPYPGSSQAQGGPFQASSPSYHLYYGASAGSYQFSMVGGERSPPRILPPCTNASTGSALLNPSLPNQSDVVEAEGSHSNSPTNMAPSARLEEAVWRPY
Target sequence (Q13951 whole entry, looked up): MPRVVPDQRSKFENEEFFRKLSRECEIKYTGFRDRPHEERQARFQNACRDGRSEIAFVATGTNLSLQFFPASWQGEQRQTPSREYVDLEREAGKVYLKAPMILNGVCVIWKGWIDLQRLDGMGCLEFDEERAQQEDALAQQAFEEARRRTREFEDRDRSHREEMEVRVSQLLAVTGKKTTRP
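Bead-based AlphaScreen assay; binding partners His-tagged CBF-beta and biotinylated RUNX1 at 30 nM each. Compound exposure 15 min after a 20-min protein preincubation; bead step 90 min; all steps at room temperature.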
* = called active by the depositor; ? = inconclusive; / = no result given; [ ] = remark or other dose. Unless noted, calls follow the shape of the dose curve; as a rule, active = well fitted curve in the direction sought with a large enough effect; inconclusive = small, poorly fitted or top-dose-only effect, or another doubt; inactive = no such curve, though single readings can be large; an effect the other way counts as inactive or inconclusive.

SMILES	VP16 counter	Six1-Eya2 inh	MBNL1-CUG inh	RORgamma inh	CtBP-E1A inh	CBFb-RUNX1 inh
O=C(c1cc2cc([N+](=O)[O-])ccc2oc1=O)N1CCOCC1	?	-6	-2%	5µM*	-1	-2%
CCOC(=O)/C(=C\c1ccc(Cl)cc1)c1nc2sc(C)c(C)c2c(=O)[nH]1	11µM*	6	/	?	11	5%
O=C(N=Nc1c(O)[nH]c2ccc([N+](=O)[O-])cc12)c1ccccc1Cl	-7%	-10	1%	3%	/	-1%
CC(=O)Nc1cccc(NC(=O)CSc2nn3c(=O)c(C)nnc3s2)c1	-5%	-73*	-1%	-12%	-88*	-1%
Cc1ccccc1OCCNC(=S)Nc1ccccc1	5.6µM*	-6	-9%	3.2µM*	-7	-1%
CCc1nc2c(OCCOc3ccc(F)cc3)cccn2c1N(C)C(=O)c1ccc(C)cc1	/	1	/	/	-13	/
C=CCSc1nc2ccccc2n1C(=O)/C=C/c1ccc(OC)c(OC)c1	11µM*	-2	16%	5µM*	-8	-2%
O=C(COc1ccc(Cl)cc1)N/N=C/c1cccc2cccnc12	10µM*	?	16%	13µM*	?	/
Cc1ccc2oc(-c3ccco3)nc2c1	0%	4	5%	0%	0	3%
CCCN(CCC)Cc1c(C(=O)N/N=C/c2ccco2)nnn1-c1nonc1N	-13%	-1	9%	?	3	/
CCc1cccc(CC)c1N(COC)C(=O)Cn1cnc2ccccc21	15%	-9	-6%	10µM*	5	7%
CC(C)(C)C(=O)Nc1cc(NC(=O)C(C)(C)C)cc(C(=O)NNC(=O)c2ccncc2)c1	-4%	-11	-3%	-3%	-12	/
Nc1c(C(=O)Nc2ccccc2)nnn1-c1ccc2c(c1)OCCO2	?	1	0%	10µM*	-10	/
COc1ccc(/C=N/NC(=O)c2ccncc2)c(OC)c1	21%	1	13%	-21%	/	/
O=C(Nc1ccc(F)cc1)c1cccc(N2C(=O)C3C4C=CC(C5CC45)C3C2=O)c1 (configuration not stated)	-6%	1	1%	?	6	/
Cc1ccccc1-n1c(-c2cccnc2)n[nH]c1=S	15%	2	-14%	?	3	1%
CCc1nnc(NC(=O)c2nc(S(=O)(=O)Cc3ccccc3)ncc2Cl)s1	8.9µM*	14	9%	11µM*	-2	/
CCCCCN1CSC(=S)N(Cc2ccccc2)C1	18µM*	2	-12%	10µM*	4	5%
O=C(c1ccccc1Cl)N1CCN(C(=O)C2CCCO2)CC1 (configuration not stated)	/	5	/	/	0	/
Cc1cc(=O)c2c(O)cc(O)c(C)c2o1	2%	/	/	-36%	/	5%
Cc1nc2ccccc2n1Cc1ccc(Cl)cc1	10µM*	-2	3%	?	-12	/
Cc1ccc(C(=O)Nc2ccon2)cc1S(=O)(=O)N1CCOCC1	?	-16	9%	11µM*	-20	-6%
COc1ccc(C(=O)Nn2c(SCC(=O)c3ccc(Cl)cc3)nc3ccccc3c2=O)cc1	?	-9	7%	11µM*	?	2%
COc1cccc(/C=N/NC(=O)c2nc(-c3ccccc3)cc(-c3ccccc3)n2)c1O	-10%	-3	-22%	27%	-6	8%
O=C(CSc1ccccc1)NNC(=O)c1ccccc1O	-6%	-4	-9%	24%	-2	/
CCOc1ccc(CSCCNC(=S)Nc2ccc(OC)cc2)cc1	7.1µM*	-26	-7%	2µM*	/	-14%
